Data on 37 compounds can be found in paper PMC5540273 (PLoS ONE, 2017).

Molecules are shown by their SMILES.
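Also: KINOMEscan kinase panel screen.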

The first assay concerns T1, MEK2.
T1 construct: gene MAP2K2
The note with it: concentration: 1 μM, replicates: in singlicate; n = 1.
Take `COc1cccc(C2=C(Nc3ccc(Cl)c(C(=O)O)c3)C(=O)NC2=O)c1` [SB-390769]: the “%Inh” value amounted to 0%. On the same count and under the same terms, then `COc1ccc(Nc2nccc(NCCNC(=O)c3cc4ccccc4s3)n2)cc1` [GSK1379896], with 0%.

`COc1ccc(CNC(=O)NC2CCN(c3ccnc(Nc4ccc(F)cc4)n3)CC2)cc1` [GSK1379788]: the “%Inh” value amounted to 9%.

Another assay deals with T2, MEK3.
T2 construct: gene MAP2K3
The note with it: concentration: 1 μM, replicates: in singlicate; n = 1.
Turning to `CC(C)(C)c1ccc2nccc(Nc3cccc(O)c3)c2c1` [GW856795], the “%Inh” value amounted to 49%.

Turning to `COc1cc2c(cc1OCCN1CCNCC1)ncc1c3ccc(C#N)cc3[nH]c21`, the “%Inh” value is reported as 34%. As for `COc1cc(Nc2nccc(-c3c(-c4cccc(NC(=O)c5c(F)cccc5F)c4)nn4ccccc34)n2)cc(OC)c1OC` [GSK323521], the “%Inh” value turned out to be 0%. For `Cc1ccc(S(=O)(=O)Nc2ccc(Nc3nccc(Nc4cccc5[nH]ncc45)n3)cc2)cc1` [GSK581271], the “%Inh” value was found to be 0%. On the same count and under the same terms, then `CCc1ccc(-c2ccc3c(c2)-c2c(cnn2C)S(=O)(=O)N3C)cc1`, with 0%; and `O=C(Nc1cccc(-c2nn3ncccc3c2-c2ccnc(Nc3ccccc3)n2)c1)c1c(F)cccc1F` [GSK198271], with 3%. On to `Fc1ccc(-c2ncn(C3CCNCC3)c2-c2ccnc(Oc3ccc(-c4ccccc4)cc3)n2)cc1` [SB-245391], for which the “%Inh” value came out at 18%. On the same count and under the same terms, then `CN(c1ccc(NC(=O)Nc2cc(C(F)(F)F)ccc2F)cc1)c1ccnc(Nc2ccc(S(N)(=O)=O)cc2)n1` [GW809893], with 51%; and `CC(=O)Nc1nc2cnc(Nc3cc(NC(=O)c4cccc(C5(C#N)CC5)c4Cl)ccc3C)nc2s1`, with 0%. The same measure, in the same setting: with `Cl.c1ccc(-c2ccc3c(Nc4ccc5[nH]ncc5c4)ccnc3c2)nc1` [GW440137] the figure was 0%; with `COc1cc(Nc2ncc3c(C)nc(-c4cc5ccccc5[nH]4)n3n2)cc(OC)c1OC` [GW869516], 0%; with `COC(=O)Nc1nc2ccc(Oc3ccc(NC(=O)Nc4cc(C(F)(F)F)ccc4F)cc3)cc2n1C.Cl` [GW692089], 0%. As to `Nc1n[nH]c2cnc(-c3ccccc3)cc12` [SB-642124], the “%Inh” value worked out at 0%. On the same count and under the same terms, then `COc1cc(Nc2nccc(N3CCC(NC(=O)Nc4cccc(C(C)=O)c4)C3)n2)cc(OC)c1OC` (stereo not shown) [GSK1379753], with 0%; and `O=C(NC1CCN(c2ccnc(Nc3ccc(F)cc3)n2)C1)c1cc2ccccc2s1` (stereo not shown) [GSK1379716], with 0%; and `c1ccc(-c2cnc3nccnn23)cc1` [AH20685], with 0%.

Consider `Nc1ncnc2c1nc(-c1ccccc1)n2-c1ccccc1` [SKF-97293], for which the “%Inh” value turned out to be 50%. Still for that read-out and setting: then `CN(C)Cc1ccc(-c2ccc3c(Nc4ccc(Oc5ccccn5)cc4)ccnc3c2)o1` [GW567148], with 0%; and `COc1cc(Nc2nccc(N3CCC(NC(=O)c4cc5ccccc5s4)C3)n2)cc(OC)c1OC` (stereo not shown) [GSK1379760], with 3%. With `Cl.Cl.NCC(NCc1ccc(-c2ccnc3[nH]ccc23)s1)c1ccccc1` (stereo not shown) [GSK1321565], the “%Inh” value stood at 49%.

Regarding `Cl.NC(=O)c1cccc(Nc2nccc(Nc3ccc(Oc4c(Cl)cccc4Cl)c(Cl)c3)n2)c1` [GW659009], the “%Inh” value amounted to 0%. `O=C(Nc1ccccc1F)NC1CCN(c2ccnc(Nc3ccc(F)cc3)n2)CC1` [GSK1379800]: the “%Inh” value amounted to 0%. Turning to `Cc1ccc(C(=O)N2CC[C@@H](O)C2)cc1-n1c(C)cc(OCc2ccc(F)cc2F)c(Br)c1=O`, the “%Inh” value came out at 0%. Same read-out and setting: with `CN(C)S(=O)(=O)c1cc(-c2ccc3nccc(-c4cccc(S(N)(=O)=O)c4)c3c2)cnc1N` [GSK1669921] the figure was 0%; with `O=c1[nH]cc(-c2ccc(N3CCOCC3)cc2)c2sc(-c3cn[nH]c3)cc12` [GSK2276055], 17%. As to `CCCCc1nn2ncccc2c1-c1ccnc(Nc2ccc(N3CCN(C)CC3)cc2)n1` [GW684941], the “%Inh” value is 0%. Same read-out and setting: then `O=C(Nc1cccc(-c2nn3ccccc3c2-c2ccnc(Nc3cccc(F)c3)n2)c1)c1c(F)ccc(F)c1Cl` [GSK357952], with 0%; and `c1ccc(-c2n[nH]cc2Nc2ccnc3ccccc23)nc1` [GW694077], with 92.5%; and `COc1cc(Nc2nccc(-c3c(-c4cccc(NC(=O)c5c(F)cccc5F)c4)nn4ncccc34)n2)cc(OC)c1OC` [GSK327238], with 12%. Take `COc1cccc(C(=O)Nc2cccc(Oc3ccc4nc(NC(=O)C5CC5)cn4n3)c2)c1`: the “%Inh” value amounted to 15%.

Take `COCCOCCOc1cc2ncc3c4ccc(C#N)cc4[nH]c3c2cc1OC`: the “%Inh” value was 12%. Take `Nc1ncc(-c2ccc3nccc(-c4ccncc4)c3c2)cc1S(=O)(=O)N1CCOCC1` [GSK1627798]: the “%Inh” value turned out to be 24%.

Take `Cc1cccc(NC(=O)Nc2ccc(Oc3ncnc4ccn(C)c34)cc2)c1`: the “%Inh” value was 5%. On to `CN1CCN(Cc2cccc(-c3ccc4c(Nc5ccc(Oc6ccccc6)cc5)ccnc4c3)c2)CC1` [GW578342], for which the “%Inh” value was found to be 0%. On the same count and under the same terms, then `COc1cccc(C2=C(Nc3ccc(Cl)c(C(=O)O)c3)C(=O)NC2=O)c1` [SB-390769], with 0%; and `COc1ccc(Nc2nccc(NCCNC(=O)c3cc4ccccc4s3)n2)cc1` [GSK1379896], with 0%. Still for that read-out and setting: with `COc1ccc(CNC(=O)NC2CCN(c3ccnc(Nc4ccc(F)cc4)n3)CC2)cc1` [GSK1379788] the figure was 0%.
